A selection: hits, their analogues and other compounds. The true share with any hit is near 3.1%.
Anthrax LF inh2 – inhibitors of Bacillus anthracis lethal factor protease; multiplex microsphere protease cleavage assay, LF; inhibition, % at 10 µM; 360,000 compounds, 0.12% hits; P15917
BoNT-A LC inh2 – blocks Botulinum neurotoxin A light chain protease. inhibition, % at 10 µM. multiplex microsphere protease substrate cleavage, flow cytometry. AID 588499. 360,000 compounds, 0.17% hits
Bead autofluor – counter-screen for toxin protease inhibitors: compound fluorescence | compound autofluorescence counterscreen, microsphere flow cytometry; stronger effect = higher value | fluorescence intensity (concentration not given with the values) | 360,000 compounds, 3.1% hits | AID 624483; in the data active = fluorescence intensity above about 16000; inconclusive = no clear call, values can overlap the other calls
BoNT F protease – BoNT F light chain protease inhibition. Multiplex microsphere protease cleavage assay, flow cytometry. inhibition, % at 10 µM. 360,000 compounds, 0.22% hits. AID 588497; in the data active = inhibition above about 35%, passing the limit was not always enough; inconclusive = no clear call, values can overlap the other calls
PriA SSB inh – inhibitors of Klebsiella pneumoniae PriA binding to SSB C-terminal tail; AlphaScreen SSBct-PriA binding, biotinylated peptide; inhibition, % at 33 µM; 430,000 compounds, 0.6% hits; AID 1272365; in the data active = inhibition mostly above about 37%, no sharp cut-off; inactive = mostly below about 20%
A number is an active result; i = inactive; ? = inconclusive; nt = no result shown; + = active, no number. Cut-off read from the data, not from the text of the source, unless noted: active = inhibition above about 30%; inconclusive = no clear call, values can overlap the other calls; inactive = below that.

SMILES	Anthrax LF inh2	BoNT-A LC inh2	Bead autofluor	BoNT F protease	PriA SSB inh
O=C(O)c1ccc(NC(=O)c2ccc3c(c2)C(=O)N(c2ccccc2)C3=O)cc1	i	i	i	37.8	i
O=C(CNS(=O)(=O)c1ccccc1)N1CCOC(c2ccccc2)C1 (stereo not given)	nt	nt	nt	nt	i
Cc1ccccc1-n1c(O)c(/C=C2/C(c3ccccc3)=Nc3ccccc32)c(=O)[nH]c1=O	i	47	i	i	nt
CN(C)CCNC(=O)Nc1ccc(Cl)c(Cl)c1	i	i	24214	i	i
CCCC(=O)n1nc(-c2cccnc2)nc1N	i	?	23837	i	i
Cc1ccc(O)c(C(=O)c2cnc3c(c2)CN(CCC(C)C)C(=O)N3)c1	i	i	i	i	i
Cc1cc2cc(C(c3nnnn3CC3CCCO3)N3CCCc4ccccc43)c(=O)[nH]c2cc1C (stereo not given)	i	i	24311	i	i
Cc1ccc2sc(NNC(=O)c3nc4ccccc4s3)nc2c1C	nt	nt	nt	nt	58
COc1ccc(NC(=O)c2ccc3nc(-c4ccccc4)c(-c4ccccc4)nc3c2)c(OC)c1	i	i	i	i	i
COC(=O)c1ccc2c(=O)n(CCC(=O)NCCc3ccc(Cl)cc3)c(=S)[nH]c2c1	nt	nt	nt	nt	i
Cc1cc(=O)oc2cc(OCC3CC(c4ccc(Cl)cc4)=NO3)ccc12 (stereo not given)	i	i	22029	i	i
CN1CCN(S(=O)(=O)c2ccc(Cl)cc2)CC1	i	i	i	i	i
COc1ccccc1-n1cc(C(=O)NCC(=O)N2CCN(c3ccccc3)CC2)c2ccccc2c1=O	i	i	24097	i	i
Brc1cnc(N2CCCC2)nc1N1CCOCC1	i	?	21599	i	i
COc1ccc(CN(Cc2ccccn2)C(=O)CN2C(=O)C(C)Oc3ccccc32)cc1 (stereo not given)	i	i	22997	i	i
Cn1cc(C(=O)NC[C@@](O)(c2ccccc2)C(F)(F)F)nn1	nt	nt	nt	nt	i
CCCOc1ccc(C(=O)c2nc3c(n2O)CCCC3)cc1	i	i	22563	i	i
COC(=O)c1c[nH]n2c(=O)cc(C)nc12	i	i	23157	i	i
COc1cccc(-c2cc(C(=O)Nc3cccc(O)c3)no2)c1	i	i	24356	i	i
Cc1cc(Nc2c(C)n(C)n(-c3ccccc3)c2=O)n2c(nc3ccccc32)c1C#N	i	i	i	i	i
CCOC(=O)c1cc(=O)n(Cc2ccccc2C)c2ccccc12	i	i	20854	i	i
O=C(CSc1nc2ccccc2s1)N1CCOCC1	i	i	i	i	i
O=S(=O)(c1ccc(C2CCCCC2)cc1)N1CCN(c2ccccc2)CC1	nt	nt	nt	nt	i
Cc1ccnc(NS(=O)(=O)c2ccc(NC(=O)Cc3cccs3)cc2)n1	i	?	21122	i	i
COc1cccc2cc(C(=O)N3CCC(Oc4nc5ccccc5o4)CC3)oc12	nt	nt	nt	nt	i
SMILES	Anthrax LF inh2	BoNT-A LC inh2	Bead autofluor	BoNT F protease	PriA SSB inh
O=C(Nc1ccc(Cl)cc1C(=O)NCCN1CCOCC1)c1ccc(Cl)cc1Cl	i	i	i	i	i
CC(C)(C)OC(=O)N[C@@H](Cc1ccccc1)c1nnc(SCC(=O)c2ccc(Cl)cc2)o1	i	i	19238	i	i
O=S(=O)(Cc1ccc(Cl)cc1)NCc1cnn2c1CCCC2	nt	nt	nt	nt	i
CCN1CCN(C(=O)c2cc(-c3cccnc3)nc3ccc(Br)cc23)CC1	i	?	20068	i	i
COc1ccc(S(=O)(=O)N2CCC(C)CC2)cc1N(C)S(=O)(=O)c1ccccc1	i	i	i	i	i
O=C1OC2CC1N(C(=O)Cn1cnc3ccccc3c1=O)C2 (stereo not given)	nt	nt	nt	nt	i
C=CCn1c(SCc2nc3ccccc3[nH]2)nnc1-c1cccc(OC)c1	i	i	22532	i	i
Cc1ccc2c(CC(=O)Nc3ccc(F)c(Cl)c3)cc(=O)oc2c1	nt	nt	nt	nt	i
Cc1ccc(/C(O)=C2\C(=O)C(=O)N(CCN(C)C)C2c2ccccc2F)cc1 (stereo not given)	i	?	20048	i	nt
CNc1ccc(Br)cc(C(=O)/C=C/c2ccc3c(c2)OCO3)c1=O	i	i	i	i	i
CCCCc1ccc(NC(=O)c2cn(C)nn2)cc1	nt	nt	nt	nt	i
C=CCn1c(SCc2cccc3ccccc23)nnc1-c1cccnc1	i	i	21679	i	i
C=C(C)CSc1nnc(-c2ccc(OC)c(OC)c2)n1N	i	i	i	i	i
CCOc1ccc(-c2cc(C(=O)NCCCN3CCN(CC)CC3)c3ccccc3n2)cc1	i	?	21315	i	i
CCCCNC(=O)CCCCn1c(=S)[nH]c2c([nH]c3ccc(OC)cc32)c1=O	i	i	i	i	i
Cc1cc(C)cc(-n2ccnc2SCC(=O)Nc2cccc(Cl)c2)c1	nt	nt	nt	nt	47
Cc1cc(S(=O)(=O)NCCN(C)C)c(C)s1	i	i	22830	i	i
O=C1NCCN1C(=O)NCC(O)(c1ccccc1)C1CC1 (stereo not given)	nt	nt	nt	nt	i
Cc1cc(C(=O)Nc2ccccc2F)c(C)o1	nt	nt	nt	nt	i
O=C1CCC(=O)N1CNc1ccc(Cl)cc1	nt	nt	nt	nt	i
O=C1c2ccccc2C(=O)N1CCc1nc(-c2cccnc2)no1	i	i	i	i	i
CCOC(=O)c1ccccc1NC(=O)CSc1nnc(COc2ccccc2C)n1C	i	?	17960	i	i
Cc1ccc2nc(C3CCN(C(=O)NCc4ccccc4)CC3)[nH]c2c1	i	i	17071	i	i
O=C1c2cccc(OCc3ccccc3Cl)c2CCN1Cc1ccccc1F	nt	nt	nt	nt	i
Cc1cc(C)c2c(c1)-c1cc(C)nn1C(c1ccc3c(c1)OCO3)N2 (stereo not given)	i	?	24496	i	i
SMILES	Anthrax LF inh2	BoNT-A LC inh2	Bead autofluor	BoNT F protease	PriA SSB inh
Cc1nc(-n2cccc2)sc1C(=O)Nc1cnn(CC2COc3ccccc3O2)c1 (stereo not given)	nt	nt	nt	nt	i
O=C(Cc1ccccc1)Nn1c(SCc2cccc(Cl)c2)nc2ccccc2c1=O	nt	nt	nt	nt	i
Cc1cccc2[nH]c3c(N4CCC5(CC4)OCCO5)ncnc3c12	i	?	22045	i	i
CCN(CC)S(=O)(=O)c1cccc(C(=O)NCCc2ccccc2)c1	i	i	16952	i	i
C[C@](O)(CNC(=O)NCc1cccs1)c1cccs1	nt	nt	nt	nt	i
CC(=NNC(=O)c1nnn(-c2nonc2N)c1CN(C)c1ccccc1)c1ccccn1	nt	nt	nt	nt	90
CN1C(=O)c2ccc(-c3ccccc3)nc2NC1C(=O)N1CCCCC1 (stereo not given)	nt	nt	nt	nt	i
CCc1c(C(=O)NCc2ccc3c(c2)OCO3)[nH]c(C)c1C(C)=O	i	i	17026	i	i
O=C(Nc1ccon1)c1cc2c(s1)CCCCCC2	i	?	16721	i	i
COc1ccc(NC(=O)c2csc(Nc3ccc(OC(F)F)cc3)n2)cc1OC	nt	nt	nt	nt	+
O=C(c1ccc2c(c1)OCCO2)N(CCCn1ccnc1)c1nc2ccc(F)cc2s1	nt	nt	nt	nt	37
COc1ccc(C(=O)NC2CCSC2=O)cc1 (stereo not given)	i	i	i	i	i
O=c1[nH]c2cc3c(cc2cc1C(c1nnnn1Cc1ccccc1)N1CCCCCC1)OCCO3 (stereo not given)	i	i	17658	i	i
CCCc1nnsc1C(=O)NCCn1ccnc1-c1ncccn1	nt	nt	nt	nt	72
c1ccc(COc2cccc(CN3CCN(c4ccccn4)CC3)c2)cc1	i	i	20483	i	i
COc1ccc(Br)cc1/C=N\Nc1oc(-c2ccccc2)nc1C#N	nt	nt	nt	nt	i
Cc1ccc(C)c(S(=O)(=O)NCc2ccc(C(=O)N3CCCCC3C)cc2)c1 (stereo not given)	i	i	18934	i	i
COc1ccc(S(=O)(=O)N(C)CC(=O)Nc2cccc(C(C)=O)c2)cc1Cl	i	i	18037	i	i
CCn1nnc2c(NCCc3c[nH]c4ccccc34)ncnc21	nt	nt	nt	nt	i

Bioassay records deposited in PubChem BioAssay by several laboratories.
